Laboratory results taken from PubChem BioAssay (Tox21).
Results filed as inconclusive are left out. Entries that show only a call come without a potency. Calls of active or inactive are those of the source. Calls come from the whole dose curve.

The molecules below were run against Peroxisome proliferator-activated receptor gamma (Homo sapiens) (UniProt P37231) (assay: qHTS assay to identify small molecule antagonists of the peroxisome proliferator-activated receptor gamma (PPARg) signaling pathway (AID 743191; note: nearly all actives have a fitted effect of over 30% in size)). Settings: HEK293H PPARg-UAS-bla, beta-lactamase ratio, antagonist, 17 h; series mostly up to 62.6 µM.
Chain of Peroxisome proliferator-activated receptor gamma (Homo sapiens) (P37231 whole entry, looked up): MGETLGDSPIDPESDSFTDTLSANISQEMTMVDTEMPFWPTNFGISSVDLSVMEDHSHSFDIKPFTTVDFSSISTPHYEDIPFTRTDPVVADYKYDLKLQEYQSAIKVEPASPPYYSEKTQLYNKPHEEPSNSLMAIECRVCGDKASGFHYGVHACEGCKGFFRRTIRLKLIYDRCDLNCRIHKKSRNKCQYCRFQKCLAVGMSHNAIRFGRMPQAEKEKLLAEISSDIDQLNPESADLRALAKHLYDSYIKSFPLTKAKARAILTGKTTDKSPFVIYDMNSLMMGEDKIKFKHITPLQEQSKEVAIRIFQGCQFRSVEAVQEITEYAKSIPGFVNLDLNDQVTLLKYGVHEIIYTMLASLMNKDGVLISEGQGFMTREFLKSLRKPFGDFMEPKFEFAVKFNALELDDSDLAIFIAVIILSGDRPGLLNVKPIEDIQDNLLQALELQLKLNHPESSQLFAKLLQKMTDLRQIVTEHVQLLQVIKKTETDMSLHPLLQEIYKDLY
From the text: U.S. Tox21 Program National Center for Advancing Translational Sciences [NCATS] NIH Chemical Genomics Center [NCGC] U.S. Environmental Protection Agency [EPA] National Institutes of Environmental Health Sciences [NIEHS] National Toxicology Program [NTP] U.S. Food and Drug Administration [FDA] Tox21 Assay Overview: The peroxisome proliferator-activated receptors (PPARs) are lipid-activated transcription factors of the nuclear receptor superfamily with three distinct subtypes namely PPAR alpha, PPAR delta (also called PPAR beta) and PPAR gamma (PPARg). All these subtypes heterodimerize with Retinoid X receptor (RXR) and these heterodimers regulate transcription of various genes. PPAR-gamma receptor (glitazone receptor) is involved in the regulation of glucose and lipid metabolism. To identify the compounds that inhibit PPAR-gamma signaling, GeneBLAzer PPAR gamma UAS-bla HEK293H cell line (Invitrogen, Carlsbad, CA, USA) containing a beta-lactamase reporter gene under control of an Upstream Activator Sequence (UAS) was used to screen the Tox21 compound library.
Tox21 Assay Protocol Summary: PPARg-bla cells were dispensed at 3000 cells/6uL/well in 1536-well black wall/clear bottom plates using a Multidrop Combi (Thermo Fisher Scientific, Waltham, MA) dispenser. After the assay plates were incubated at 37C and 5% CO2 for 5 h, 23 nL of compounds dissolved in DMSO, positive controls or DMSO only was transferred to the assay plate by a Pintool station (Kalypsys, San Diego, CA). The assay plates were incubated at 37C for 17 h. After 1 uL of LiveBLAzerTM B/G FRET substrate was added using a Bioraptr Flying Reagent Dispenser (FRD) workstation (Beckman Coulter, Indianapolis, IN, USA), the plates were incubated at room temperature for 1 h, and fluorescence intensity was measured by an Envision plate reader (PerkinElmer, Shelton, CT).
Potency is the fitted concentration of half-maximal effect.

Row | Structure (SMILES) | Potency
1 | Nc1cc(-c2ccncc2)c[nH]c1=O | inactive
2 | CCCCCCOC(C)=O | inactive
3 | CC1CC(OC(=O)c2ccccc2O)CC(C)(C)C1 (stereo not given) | inactive
4 | CCCCCCCCCC(=O)O | 30.9 µM (active)
5 | O=Nc1ccc(O)cc1 | inactive
6 | CC(C)Cc1ccccc1 | inactive
7 | OCC1CCCO1 (stereo not given) | inactive
8 | O=[N+]([O-])C(CO)(CO)CO | inactive
9 | NS(=O)(=O)c1cc2c(cc1Cl)NC=NS2(=O)=O | inactive
10 | CC(C)(C)C1CCC(O)CC1 (stereo not given) | inactive
11 | CCCCNC(N)=O | inactive
12 | c1ccc2ccccc2c1 | inactive
13 | OC1CCCC1 | inactive
14 | CCCCCCC(C)(C)S | inactive
15 | CCOC(=O)C1OC1c1ccccc1 (stereo not given) | inactive
16 | O=C(O)c1cc(-c2ccccc2)nc2ccccc12 | inactive
17 | CCCCCCCCCCCCOCC1CO1 (stereo not given) | inactive
18 | CC(=O)CCc1ccccc1 | inactive
19 | CC1(C)CC(N=C=O)CC(C)(CN=C=O)C1 (stereo not given) | inactive
20 | CC1Cc2ccccc2N1NC(=O)c1ccc(Cl)c(S(N)(=O)=O)c1 (stereo not given) | inactive

Row | Structure (SMILES) | Potency
21 | COCC(=O)O | inactive
22 | CCOC(=O)[C@H](CCc1ccccc1)N[C@@H](C)C(=O)N1Cc2ccccc2C[C@H]1C(=O)O | inactive
23 | O=S(=O)(O)CCS | inactive
24 | CS(=O)(=O)c1ccc([C@@H](O)[C@@H](CO)NC(=O)C(Cl)Cl)cc1 | inactive
25 | Nc1c(S(=O)(=O)O)cc(Br)c2c1C(=O)c1ccccc1C2=O | inactive
26 | O=C(Cl)c1c(Cl)c(Cl)c(C(=O)Cl)c(Cl)c1Cl | inactive
27 | O=C1CCCCC1 | inactive
28 | COCC(C)O (stereo not given) | inactive
29 | C=C(C)C(=O)OCCC[Si](OC)(OC)OC | inactive
30 | Cn1c([N+](=O)[O-])cnc1COC(N)=O | inactive
31 | CCCCCCCCC | inactive
32 | Cc1ccc(C(=O)O)o1 | inactive
33 | CN(C)c1cccc(O)c1 | inactive
34 | OC[C@@H](O)[C@H](O)[C@H](O)[C@@H](O)CO | inactive
35 | NCc1cccc(CN)c1 | inactive
36 | CCC(C)C=O (stereo not given) | inactive
37 | CC(C)(CO)COC(=O)C(C)(C)CO | inactive
38 | CCOC(=O)/C=C\C(=O)OCC | inactive
39 | C[C@@H](O)[C@H]1C(=O)N2C(C(=O)O)=C(S[C@@H]3CN[C@H](C(=O)N(C)C)C3)[C@H](C)[C@H]12 | inactive
40 | CC(=O)Nc1ccc(C(=O)O)cc1 | inactive
